# Experimental data: PubChem BioAssay AID488969 (Vanderbilt High Throughput Screening Facility, 2010)
# Over roughly 110,000 compounds, “z-score” has its median near -0.1; the highest 2% begin near 2. The sample holds the highest values, similar compounds and a random draw of the others, so the mix is not that of the screen. Active and inactive are the calls of the source.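 How the source made its calls: active means z-score in the third read window above 3 or below -3; inactive means the rest.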
# Target: Metabotropic glutamate receptor 8 (Rattus norvegicus) (UniProt P70579)
# Sequence (P70579 whole entry, looked up): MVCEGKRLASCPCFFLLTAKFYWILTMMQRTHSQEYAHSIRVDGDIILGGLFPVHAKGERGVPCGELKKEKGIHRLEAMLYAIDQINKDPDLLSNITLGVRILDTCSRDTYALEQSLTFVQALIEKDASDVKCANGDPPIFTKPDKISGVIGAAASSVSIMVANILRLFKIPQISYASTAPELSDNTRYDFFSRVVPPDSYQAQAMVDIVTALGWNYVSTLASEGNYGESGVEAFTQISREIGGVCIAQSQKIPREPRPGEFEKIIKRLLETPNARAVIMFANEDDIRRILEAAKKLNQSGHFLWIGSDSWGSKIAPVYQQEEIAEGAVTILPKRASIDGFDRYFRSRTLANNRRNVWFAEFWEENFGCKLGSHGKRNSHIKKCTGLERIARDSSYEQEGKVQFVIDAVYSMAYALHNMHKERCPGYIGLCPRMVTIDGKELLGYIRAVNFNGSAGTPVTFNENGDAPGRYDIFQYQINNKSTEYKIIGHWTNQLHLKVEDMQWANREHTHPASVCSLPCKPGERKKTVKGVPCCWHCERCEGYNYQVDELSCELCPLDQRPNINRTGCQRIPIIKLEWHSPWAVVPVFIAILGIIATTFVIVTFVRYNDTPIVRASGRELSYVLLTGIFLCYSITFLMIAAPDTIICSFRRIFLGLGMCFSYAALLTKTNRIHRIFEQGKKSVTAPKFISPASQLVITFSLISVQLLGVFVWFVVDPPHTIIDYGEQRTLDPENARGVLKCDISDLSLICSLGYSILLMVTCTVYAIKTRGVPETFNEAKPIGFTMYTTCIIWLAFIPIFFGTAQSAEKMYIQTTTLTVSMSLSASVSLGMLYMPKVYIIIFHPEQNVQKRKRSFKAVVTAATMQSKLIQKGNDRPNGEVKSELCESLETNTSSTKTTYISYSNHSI
# Test: mGluR8 Gi/Go-coupled signaling modulation – cell-based, rat, thallium flux, HTS, primary screen (AID 488969)
# Conditions: HEK293 rat mGluR8, GIRK (G protein-gated inwardly rectifying potassium channel) thallium flux, FluoZin2; at 10 µM; stronger effect = higher value; submaximal glutamate (EC20) added with thallium
row,SMILES,z-score
1,Cc1cccc(C)c1NC1=NC(=S)N(c2ccc(N(C)C)cc2)C1(C)C,1.87
2,CC(=O)Nc1ccc(N(C(=O)Cc2c[nH]c3ccccc23)C(C(=O)NC2CCCCC2)c2ccco2)cc1 (stereo not drawn),1.17
3,CCOC(=O)NC(NC(=O)OCC)C(=O)c1ccccc1,-0.227
4,Cn1nnnc1SCC(=O)Nc1ccccc1C(=O)NC1CC1,0.311
5,CCN(CC)CCN1C(=O)c2oc3ccccc3c(=O)c2C1c1ccc(F)cc1 (stereo not drawn),4.39 (active)
6,COc1cccc(NC(=O)NCCCSC2CCCCC2)c1,4.47 (active)
7,COc1ccc(N2CCN(CCNC(=O)Nc3ccc(Cl)cc3)CC2)cc1,0.451
8,COc1ccc(N(CC(=O)Nc2nc3ccc(C)cc3s2)S(=O)(=O)c2c(C)nn(C)c2C)cc1,2.44
9,CCOC(=O)c1cc2c(nc1N)CC(C)(CC)OC2 (stereo not drawn),-0.0521
10,CCOc1c(OC(C)=O)ccc(/C=C/c2ccc3cccc(OC(C)=O)c3n2)c1[N+](=O)[O-],-0.227
11,COC(=O)c1sccc1NC(=O)CSc1ccccc1NS(=O)(=O)c1ccc(F)cc1,0.941
12,CCOc1ccc(N2C(=O)c3ccccc3C2O)cc1 (stereo not drawn),8.14 (active)
13,Cc1ccc(CSc2ccc(-c3ccco3)nn2)cc1,0.361
14,CNC(=S)N1CCN(C(=O)C2CCCO2)CC1 (stereo not drawn),-0.25
15,COc1ccccc1/C=C/C(=O)NC(=S)NC(C)C,0.776
16,CCCCn1c(SCC(=O)Nc2cc(C)on2)nc2ccccc2c1=O,-1.45
17,O=c1ccn(-c2cccc(C(F)(F)F)c2)nc1-c1ccn(-c2ccccc2)n1,-0.401
18,Nc1nc(SCC(=O)NCCCO)nc2sc3c(c12)CCC3,1.08
19,O=C(NC(=S)NCCc1ccccc1)c1ccco1,13 (active)
20,COc1ccccc1N1CCN(C(=O)Cn2c(=O)[nH]c3ccsc3c2=O)CC1,-0.563
21,CC(=O)N1CCN(S(=O)(=O)c2ccc(S(=O)(=O)NC3CC3)cc2)CC1,2.05
22,Cc1cc(C)nc(N2CCC(C(=O)Nc3ccc(Oc4ccccc4)cc3)CC2)n1,-0.163
23,COc1ccc(-n2nc3ccccc3n2)cc1,0.249

row,SMILES,z-score
1,CCCCCCCCCCn1c2c(c(=N)c3c1CCC3)CCC2,0.554
2,CCOc1ccc(NC(=O)Cn2nnc(-c3ccccc3NC(=O)c3cccs3)n2)cc1,-0.124
3,CC(C)CCNC(=O)CSc1nc2ccsc2c(=O)n1NC(=O)c1ccccc1,-0.0204
4,C=C(Br)Cn1c(CC(C)C)nc2ccccc21,-0.262
5,CCOC(=O)N1CCN(CC(=O)Nc2ccc(C)c(Br)c2)CC1,-0.241
6,N#CCSc1nc2ccc(N3CCOCC3)cc2c(=O)n1CCc1ccccc1,4.95 (active)
7,COc1ccc(S(=O)(=O)NCCCCCC(=O)NCCCN2CCOCC2)cc1,2.89
8,COc1ccc(C(=O)NNC(=O)CN2CCC(n3nnc4cc(F)ccc43)CC2)cc1,-0.223
9,O=C(/C=C/c1c(Cl)cccc1Cl)N1CCN(c2ncccn2)CC1,-0.303
10,Clc1ccc2c(c1)CCc1cccnc1C2=C1CCNCC1,2.74
11,O=C(c1ccc(Br)o1)N1CCN(Cc2ccc3c(c2)OCO3)CC1,-1.48
12,c1ccc(-c2nnc3ccc(N4CCCC4)nn23)cc1,-4.38 (active)
13,CNC(=O)CSc1nnnn1CCCOC,0.0742
14,Cc1ccc(SC(=O)COc2ccccc2C)cc1,-0.399
15,O=C(NNS(=O)(=O)c1ccc(Cl)cc1)c1sccc1-n1cccc1,0.249
16,O=C(NC1CC1)c1ccc(CSCc2cccc(F)c2)o1,4.11 (active)
17,CCCCN(Cc1ccccc1)S(=O)(=O)c1cc(Br)cc2c1N(C(C)=O)C(C)C2 (stereo not drawn),2.82
18,C=C(C)COc1ccc(-c2[nH]ncc2-c2ccccc2OC)c(O)c1,0.603
19,Cc1cc(C)nc(N2CCCC(C(=O)NCCc3ccccc3F)C2)n1 (stereo not drawn),-0.306
20,O=C(N/N=C1\CCCc2ccccc21)c1ccc([N+](=O)[O-])cc1,1.47
21,CCN(CC)CC(=O)Nc1ccc2c(c1)Nc1ccccc1CC2,2.49
22,CC1CCN(c2ncccc2C(=O)O)CC1,4.14 (active)
23,CN(Cc1nc(-c2ccncc2)no1)S(=O)(=O)c1ccccc1,0.00952

row,SMILES,z-score
1,COc1ccc(Nc2ccc(S(=O)(=O)N3CCCCC3)cc2[N+](=O)[O-])cc1OC,2.43
2,CCOC(=O)c1cc(-c2ccc(Cl)cc2)nc2c1c(C)nn2CCC#N,3.13 (active)
3,COc1ccc(CC(=O)N/N=C/c2cccn2-c2ccc([N+](=O)[O-])cc2)cc1OC,-0.892
4,COc1ccc(N2CCN(CC(=O)Nc3ccc(-n4cnnn4)cc3)CC2)cc1,1.05
5,C/C(=N\NC(=O)c1csc(C)c1C)c1ccco1,0.816
6,O=c1oc2ccccc2cc1-c1csc(NN=C2CCCC2)n1,-0.3
7,CC(C)(C)NS(=O)(=O)c1ccc2c(c1)oc(=O)c1cc(S(=O)(=O)NC(C)(C)C)ccc12,-0.0322
8,OCCNCCOc1ccccc1-c1ccccc1,-0.00757
9,CCN1C(=O)c2ccc(C(=O)NCc3ccccc3)cc2C1=O,-0.278
10,Cc1csc(NC(=O)C2CCCC2)n1,0.0786
11,CCn1c(SCC(=O)Nc2ccc(N3CCOCC3)c(Cl)c2)nnc1-c1ccc(N)cc1,2.78
12,Cc1cccc(N2CCN(C(=O)COc3ccc4c(c3)CCC4)CC2)c1C,-0.161
13,O=C(Cn1cnc2c(nnn2-c2ccc(F)cc2)c1=O)NCc1ccco1,-0.127
14,Cc1ccc(/C=C/C(=O)NC(=S)N2CCN(C)CC2)cc1,-0.241
15,CCCn1c(SC(C(=O)Nc2cccc(OC)c2)c2ccccc2)nc2ccccc2c1=O (stereo not drawn),-0.276
16,CCCc1ccc(OCC(O)CN2CCN(c3ccccc3)CC2)cc1 (stereo not drawn),-0.0136
17,COC(=O)C1CCCN1S(=O)(=O)c1ccc2ccccc2c1 (stereo not drawn),2.41
18,CCOc1cc(CNCCSc2nnnn2C)cc(Br)c1OCc1ccccc1,2.3
19,Cc1ccc(NC(=O)c2cc(NC(=O)CCC(=O)O)ccc2N2CCCCC2)cc1,4.06 (active)
20,Cc1cc(C)c(-n2c(C)cc(/C=C3/NC(=O)NC3=O)c2C)c(C)c1,2.07
21,CN1CCN(C(=O)CN(Cc2ccc(Cl)cc2)S(C)(=O)=O)CC1,0.244
22,C(=C\c1ccccc1)/CSc1nnc(-c2ccccc2)n1Cc1ccco1,-0.701
23,O=C(NCc1cn(-c2ccccc2)nc1-c1ccccc1)c1ccc([N+](=O)[O-])cc1,-0.0499

row,SMILES,z-score
1,COc1ccc(OC(C)C(=O)N2CCC(C)CC2)cc1 (stereo not drawn),0.926
2,Cc1ccccc1-c1nc(CN2CCC(C(=O)NCCC3=CCCCC3)CC2)c(C)o1,1.63
3,Cn1c(=O)c2c(nc(SCc3ccccc3)n2Cc2ccc(Cl)cc2)n(C)c1=O,-0.333
4,Cn1cccc1/C=N/n1c(-c2ccc(Cl)cc2)n[nH]c1=S,1.03
5,CCOc1cc(-c2conc2N)cc(OCC)c1OCC,0.888
6,O=C(CNC(=O)C12CC3CC(CC(C3)C1)C2)N1CCN(S(=O)(=O)c2cccs2)CC1,-0.178
7,COc1ccccc1NC(=S)NC(=O)CCCOc1ccc(Cl)cc1Cl,-0.0968
8,CCCc1cc(=O)[nH]c(SCC(=O)NC(=O)OCC)n1,-0.0127
9,O=C(Cn1[nH]c(=O)c2ccccc2c1=O)NC1CCCCCC1,0.0122
10,CN(C)C(=O)COc1ccc2ccc(=O)oc2c1,-0.168
11,O=C(O)CCCC(=O)NCCc1ccncc1,0.0989
12,O=C(Nc1cccc(O)c1)c1cc2nc(-c3ccccc3)cc(-c3ccccc3)n2n1,-0.00871
13,Cc1nc2ccc(NS(=O)(=O)c3ccc(C)c(C)c3)cc2s1,-0.187
14,O=c1cc(N2CCc3ccccc32)[nH]c(=O)n1-c1ccc(Br)cc1,-0.058
15,CCOc1ccc(Cl)cc1CNCCNCCO,0.172
16,CCOc1ccc2nc(N3C(=O)/C(=C/c4ccccc4)NC3=S)sc2c1,3.66 (active)
17,O=C(COC(=O)c1cccnc1)Nc1ccccc1,0.274
18,O=C(NC(=S)Nc1ccccn1)c1ccco1,1.2
19,C=CCC(NC(C)c1ccccc1)c1ccco1 (stereo not drawn),0.174
20,CCNc1nc(NCC)n2c(SC(C(=O)Nc3cc(C)ccc3OC)c3ccccc3)nnc2n1 (stereo not drawn),-0.463
21,COc1ccccc1C1(CCNS(=O)(=O)c2ccc(C)cc2)CCOC(C(C)C)C1 (stereo not drawn),-0.293
22,CCC(c1nnc(SCC(=O)Nc2ccc(Cl)cc2C(F)(F)F)n1C1CCCCC1)N(C)C (stereo not drawn),-0.456
23,CCC(=O)NCCn1c(C)cc2ccccc21,0.729

row,SMILES,z-score
1,CC(=O)N(c1ccccc1)c1nc(C)cc(C)c1C#N,-0.111
2,N#C/C(=C/c1ccc(OCc2ccccc2)cc1)C(=O)NC1CCCCC1,0.0182
3,Cc1ccc(S(=O)(=O)N2CCN(C)CC2)cc1-c1nnc2c3ccccc3c(C)nn12,9.27 (active)
4,CCCCSc1nc(C)nc2c1c(=O)n(C)c(=O)n2C,-0.303
5,O=C(N/N=C\c1ccc(Sc2ccccn2)o1)c1cccc(F)c1,-0.471
6,O=C(O)COc1ccc(/C=N/n2c(COc3ccccc3)nc3ccccc3c2=O)cc1,-0.124
7,N=c1n(Cc2ccccc2)c2ccccc2n1CC(O)COc1ccccc1 (stereo not drawn),0.257
8,NC(=O)CSc1ncc(-c2ccccc2)[nH]1,0.142
9,CC(C)(C)NC(=O)Cn1nnc(-c2ccc(Cl)cc2)n1,-0.11
10,COC(=O)c1c(C)[nH]c(C(=O)OCC(=O)NCC(C)C)c1C,-0.00108
11,CC(=O)NC(Cc1ccccc1C)C(=O)NC1CCN(c2ncccc2[N+](=O)[O-])CC1 (stereo not drawn),-0.207
12,O=C(NCc1ccc2c(c1)OCO2)C1CCCN1C(=O)Nc1cccc(F)c1 (stereo not drawn),0.725
13,O=C(CSc1nnnn1C1CCCCC1)NCc1ccco1,-0.228
14,O=C(CSc1ccc2ccccc2c1Br)Nc1cccc(S(=O)(=O)NC2=NCCCCC2)c1,14.5 (active)
15,CCOc1nc(S(=O)(=O)c2ccc(C)cc2)c(Cl)s1,-0.802
16,COc1cccc(/C=N/NC(=O)c2nc(-c3ccccc3)cc(-c3ccccc3)n2)c1,-0.286
17,O=C(NN=C1C2CC3CC(C2)CC1C3)c1cc(Cl)ccc1O,0.0729
18,O=C(NN1c2ccccc2CCc2ccccc21)c1ccccc1Br,-0.0618
19,COCCNC(=O)c1ccc(-n2c(SCc3cc(F)ccc3F)nc3ccccc3c2=O)cc1,-0.0902
20,O=C(CCc1ccc(S(=O)(=O)N2CCOCC2)cc1)NN=C1CCCCCCC1,-0.592
21,O=C(CCN1C(=O)c2ccccc2S1(=O)=O)N1CCN(c2ccccc2)CC1,-0.363
